Inconclusive results are not listed. The source made the active and inactive calls. Unless noted, calls follow the shape of the full dose curve.
Tests used:
[1] = Nuclear factor erythroid 2-related factor 2/antioxidant responsive element (Nrf2/ARE) small molecule agonists: qHTS cell viability counter screen in human keratinocytes (AID 1919968; active = well fitted curve in the direction sought with a large enough effect in the repeat runs; an effect the other way counts as inactive or inconclusive; also: nearly all actives have a fitted effect of over 55% in size)
Procedure, shortened: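 Parallel cytotoxicity read: KeratinoSens HaCaT cells, compound treatment 23 h, viability by CellTiter-Fluor fluorescence 1 h post-reagent.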

[2] = Nuclear factor erythroid 2-related factor 2/antioxidant responsive element (Nrf2/ARE) small molecule agonists: luciferase reporter gene qHTS assay in human keratinocytes (AID 1919969); also: nearly all actives have a fitted effect of over 35% in size
[3] = target: Gonadotropin-releasing hormone receptor (Homo sapiens) (UniProt P30968); test: Human gonadotropin-releasing hormone receptor (GnRHR) small molecule agonists, calcium flux assay in GnRHR-HEK293 cells (AID 1920063); also: nearly all actives have a fitted effect of over 35% in size
Procedure, shortened: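 Calcium flux, agonist mode, human GnRHR stably integrated in HEK293; dye 1 h at 37 C before compound; Ex/Em=480/540 kinetic read, 3 min; 15 concentrations, triplicate.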

[4] = target: KiSS-1 receptor (Homo sapiens) (UniProt Q969F8); test: Human kisspeptin (KISS1R) small molecule agonists, calcium flux assay in KISS1R-HEK293 cells (AID 1920064; active = well fitted curve in the direction sought with a large enough effect in the repeat runs; an effect the other way counts as inactive or inconclusive)
Procedure, shortened: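 Triplicate 15-concentration series were applied to dye-loaded human KISS1R HEK293 cells, and agonist-evoked calcium fluorescence was captured for 3 min.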

[5] = G protein-coupled receptor (GPCR) small molecule agonists, calcium flux assay: HEK293 wild type cell line counter screen (AID 1920065)
Procedure, shortened: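 Non-specific calcium responders were flagged by adding DMSO-dissolved compounds to dye-loaded cells and reading 480/540 nm fluorescence each second for 3 min; ATP served as positive control.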

[6] = p53 small molecule agonists, cell-based qHTS assay with rat liver microsomes (AID 1963578)
Procedure, shortened: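 Agonist mode in p53RE-bla reporter cells, with compounds co-incubated 16 h at 37 C alongside 0.5 mg/mL rat liver microsomes and 0.5 mg/mL NADPH (final), followed by a 2 h LiveBLAzer detection step.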

[7] = p53 small molecule agonists, cell-based qHTS assay with human liver microsomes: qHTS cell viability counter screen (AID 1963579); also: nearly all actives have a fitted effect of over 45% in size
Procedure, shortened: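 Metabolically activated exposure: compounds, human liver microsomes and NADPH (0.5 mg/mL final apiece) were added to p53RE-bla cells seeded 5 h earlier, left 16 h at 37 C, and then assessed for viability by CellTiter-Glo luminescence.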

[8] = p53 small molecule agonists, cell-based qHTS assay with rat liver microsomes: qHTS cell viability counter screen (AID 1963580); also: nearly all actives have a fitted effect of over 45% in size
Procedure, shortened: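 Cytotoxicity counter screen: intracellular ATP read by CellTiter-Glo luminescence in the p53 reporter wells. HCT-116 p53RE-bla cells were treated for 16 h at 37 C alongside rat liver microsomes and NADPH, each 0.5 mg/mL final.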

[9] = p53 small molecule agonists, cell-based qHTS assay: qHTS cell viability counter screen (AID 1963581); also: nearly all actives have a fitted effect of over 45% in size
Procedure, shortened: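 Multiplexed with the reporter read, a CellTiter-Glo step (30 min, room temperature) gauges ATP-based viability of HCT-116 p53RE-bla cells after 16 h compound incubation at 37 C.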

[10] = p53 small molecule agonists, cell-based qHTS assay (AID 1963582; active = well fitted activation curve with a large enough effect in the signal ratio in the repeat runs, not every such curve was filed as active; the % refers to the signal ratio)
Procedure, shortened: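 Beta-lactamase reporter cells (p53RE-bla) treated with compounds for 16 h at 37 C; FRET substrate, 2 h, room temperature; fluorescence intensity.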

[11] = target: 5-hydroxytryptamine receptor 2A (Homo sapiens) (UniProt P28223); test: 5-hydroxytryptamine receptor 2A (HTR2A) small molecule antagonists, cell-based qHTS assay (AID 1963586); also: nearly all actives have a fitted effect of over 45% in size
Procedure, shortened: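 CHO cells stably expressing human HTR2A were plated for 18 h at 37 C, then loaded with calcium dye for 1 h. Compounds were preincubated 5 min at room temperature before DOI (4 nM solution) was added. Kinetic fluorescence was read for 3 min.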

[12] = target: 5-hydroxytryptamine receptor 2A (Homo sapiens) (UniProt P28223); test: 5-hydroxytryptamine receptor 2A (HTR2A) small molecule agonists, cell-based qHTS assay (AID 1963587); also: nearly all actives have a fitted effect of over 30% in size
Procedure, shortened: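 Kinetic calcium-flux fluorescence (2 min, 1 sec intervals) after compound addition in agonist mode. HTR2A-CHO cells were cultured 18 h, then dye-loaded 1 h at 37 C.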

[13] = target: Muscarinic acetylcholine receptor M1 (Homo sapiens) (UniProt P11229); test: Cholinergic receptor muscarinic 1 (CHRM1) small molecule antagonists, cell-based qHTS assay (AID 1963588); also: nearly all actives have a fitted effect of over 40% in size
Procedure, shortened: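 Compounds were tested at 15 concentrations in three independent runs. Dye-loaded CHRM1-CHO cells were exposed 5 min at room temperature before stimulation by acetylcholine added at 50nM. Intracellular calcium was read kinetically on FDSS for 3 min.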

[14] = target: Muscarinic acetylcholine receptor M1 (Homo sapiens) (UniProt P11229); test: Cholinergic receptor muscarinic 1 (CHRM1) small molecule agonists, cell-based qHTS assay (AID 1963589); also: nearly all actives have a fitted effect of over 35% in size
Procedure, shortened: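 qHTS, 15-point titration, 3 independent runs: compounds pin-transferred onto dye-loaded CHRM1-CHO cells (human M1), calcium fluorescence followed every second to detect agonism.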

[15] = cAMP Responsive Elements (CRE) small molecule agonists, cell-based qHTS assay (AID 1963590)
Procedure, shortened: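 Quantitative HTS for CRE agonists: HEK 293T CRE-bla cells, overnight plating, 3 h compound incubation at 37 C/5% CO2, then 2 h room-temperature LiveBLAzer B/G FRET substrate loading.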

[16] = cAMP Responsive Elements (CRE) small molecule antagonists, cell-based qHTS assay (AID 1963591; active = well fitted inhibition curve with a large enough effect in the signal ratio in the repeat runs, not every such curve was filed as active; the % refers to the signal ratio)
Procedure, shortened: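 Fluorescence intensity from cleaved LiveBLAzer B/G substrate (2 h, room temperature) quantified CRE-bla activity in HEK 293T cells exposed 3 h to compound with 0.25 uM final NKH477.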

[17] = target: Beta-2 adrenergic receptor (Homo sapiens) (UniProt P07550); test: Adrenergic beta2 receptor (ADRB2) small molecule antagonists, cell-based qHTS assay (AID 1963592); also: series mostly up to about 92 µM; nearly all actives have a fitted effect of over 50% in size
Procedure, shortened: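 Assay format: CHO-ADRB2 cells, 18-20hr seeding at 37C/5% CO2, then compound plus 1nM isoproterenol agonist mix for 0.5hr RT. Homogeneous time-resolved fluorescence cAMP detection after 1hr, expressed as 665/615 nm ratio.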

[18] = target: Beta-2 adrenergic receptor (Homo sapiens) (UniProt P07550); test: Adrenergic beta2 receptor (ADRB2) small molecule agonists, cell-based qHTS assay (AID 1963593);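 also: CHO cells stably overexpressing human ADRB2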
Procedure, shortened: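 CHO cells stably over-expressing ADRB2 were plated overnight at 37C, then dosed with compounds plus a stimulation mix containing 100uM IBMX and 25uM Ro-20-1724 for 0.5hr at room temperature. cAMP was measured by HTRF competition, 1hr.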

[19] = target: D(2) dopamine receptor (Homo sapiens) (UniProt P14416); test: Dopamine D2 receptor (DRD2) small molecule agonists, cell-based qHTS assay (AID 1963594); also: nearly all actives have a fitted effect of over 35% in size
Procedure, shortened: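 cAMP accumulation in DRD2-HEK293 cells measured by HTRF after 1 h detection; compounds added 10 min before NKH477 (200nM […]) forskolin-analogue stimulation, 30 min at room temperature, with Ro20-1724 present at 0.1 mM final.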

[20] = target: D(2) dopamine receptor (Homo sapiens) (UniProt P14416); test: Dopamine D2 receptor (DRD2) small molecule antagonists, cell-based qHTS assay (AID 1963595; active = well fitted inhibition curve with a large enough effect in the signal ratio in the repeat runs, with a control signal flat; the % refers to the signal ratio)
Procedure, shortened: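 Readout: HTRF cAMP, cAMP-d2 competing with cellular cAMP for anti-cAMP cryptate, read after 1 h. Cells: DRD2-HEK293. Conditions: 0.1 mM Ro20-1724, 12 nM quinpirole, 200 nM NKH477, 30 min RT.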

Measured: Potency

Beta-2 adrenergic receptor (Homo sapiens), sequence (P07550 whole entry, looked up): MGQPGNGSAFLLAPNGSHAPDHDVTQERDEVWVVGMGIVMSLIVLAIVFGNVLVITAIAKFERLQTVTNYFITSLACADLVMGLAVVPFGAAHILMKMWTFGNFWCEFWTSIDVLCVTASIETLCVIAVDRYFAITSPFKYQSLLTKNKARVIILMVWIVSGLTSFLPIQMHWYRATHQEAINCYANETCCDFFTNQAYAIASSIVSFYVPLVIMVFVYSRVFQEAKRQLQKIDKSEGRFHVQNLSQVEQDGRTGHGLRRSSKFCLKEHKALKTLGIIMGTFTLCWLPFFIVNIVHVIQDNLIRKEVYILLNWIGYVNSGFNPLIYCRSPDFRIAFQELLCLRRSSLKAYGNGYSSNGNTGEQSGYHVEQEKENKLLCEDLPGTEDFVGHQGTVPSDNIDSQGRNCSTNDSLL
D(2) dopamine receptor (Homo sapiens), sequence (P14416 whole entry, looked up): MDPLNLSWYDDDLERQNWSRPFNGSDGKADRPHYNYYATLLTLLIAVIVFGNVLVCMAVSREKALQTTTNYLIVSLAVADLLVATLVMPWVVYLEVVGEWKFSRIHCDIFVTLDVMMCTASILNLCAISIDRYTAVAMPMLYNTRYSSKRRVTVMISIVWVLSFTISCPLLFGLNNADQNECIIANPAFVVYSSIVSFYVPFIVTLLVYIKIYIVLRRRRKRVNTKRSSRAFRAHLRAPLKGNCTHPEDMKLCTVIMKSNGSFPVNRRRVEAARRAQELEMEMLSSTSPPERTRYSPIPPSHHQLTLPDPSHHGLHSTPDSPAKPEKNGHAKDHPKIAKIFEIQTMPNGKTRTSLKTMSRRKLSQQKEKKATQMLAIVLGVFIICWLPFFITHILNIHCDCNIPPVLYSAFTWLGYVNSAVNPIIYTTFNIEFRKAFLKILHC
Gonadotropin-releasing hormone receptor (Homo sapiens), sequence (P30968 whole entry, looked up): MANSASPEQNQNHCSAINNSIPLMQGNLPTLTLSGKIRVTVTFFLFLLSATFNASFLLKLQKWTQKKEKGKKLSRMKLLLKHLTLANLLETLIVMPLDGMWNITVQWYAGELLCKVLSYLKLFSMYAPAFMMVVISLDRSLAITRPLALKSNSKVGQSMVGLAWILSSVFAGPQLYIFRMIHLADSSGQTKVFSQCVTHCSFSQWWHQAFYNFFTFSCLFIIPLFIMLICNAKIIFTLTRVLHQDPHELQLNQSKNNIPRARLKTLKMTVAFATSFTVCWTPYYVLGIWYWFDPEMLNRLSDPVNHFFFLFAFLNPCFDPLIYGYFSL
KiSS-1 receptor (Homo sapiens), sequence (Q969F8 whole entry, looked up): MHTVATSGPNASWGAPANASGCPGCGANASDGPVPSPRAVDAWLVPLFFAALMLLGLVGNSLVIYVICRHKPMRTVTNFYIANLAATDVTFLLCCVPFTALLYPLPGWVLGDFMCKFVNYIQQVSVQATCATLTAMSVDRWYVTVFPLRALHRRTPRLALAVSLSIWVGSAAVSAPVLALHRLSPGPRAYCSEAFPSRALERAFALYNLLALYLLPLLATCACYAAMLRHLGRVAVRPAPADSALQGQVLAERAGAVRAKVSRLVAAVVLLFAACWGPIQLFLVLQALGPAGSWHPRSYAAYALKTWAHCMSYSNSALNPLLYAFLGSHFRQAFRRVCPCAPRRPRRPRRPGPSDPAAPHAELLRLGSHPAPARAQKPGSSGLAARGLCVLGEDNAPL
5-hydroxytryptamine receptor 2A (Homo sapiens), sequence (P28223 whole entry, looked up): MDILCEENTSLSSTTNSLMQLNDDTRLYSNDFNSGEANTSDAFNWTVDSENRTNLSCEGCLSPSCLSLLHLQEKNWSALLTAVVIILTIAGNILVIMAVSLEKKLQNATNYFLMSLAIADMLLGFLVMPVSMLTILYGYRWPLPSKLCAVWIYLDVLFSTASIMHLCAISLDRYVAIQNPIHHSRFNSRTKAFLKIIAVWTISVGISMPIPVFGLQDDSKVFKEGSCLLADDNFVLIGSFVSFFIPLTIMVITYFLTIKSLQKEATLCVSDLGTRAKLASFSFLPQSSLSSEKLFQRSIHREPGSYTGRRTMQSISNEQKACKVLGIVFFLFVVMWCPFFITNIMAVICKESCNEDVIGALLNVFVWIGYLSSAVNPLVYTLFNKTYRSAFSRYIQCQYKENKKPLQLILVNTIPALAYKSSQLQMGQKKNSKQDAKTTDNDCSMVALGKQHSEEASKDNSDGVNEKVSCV
Muscarinic acetylcholine receptor M1 (Homo sapiens), sequence (P11229 whole entry, looked up): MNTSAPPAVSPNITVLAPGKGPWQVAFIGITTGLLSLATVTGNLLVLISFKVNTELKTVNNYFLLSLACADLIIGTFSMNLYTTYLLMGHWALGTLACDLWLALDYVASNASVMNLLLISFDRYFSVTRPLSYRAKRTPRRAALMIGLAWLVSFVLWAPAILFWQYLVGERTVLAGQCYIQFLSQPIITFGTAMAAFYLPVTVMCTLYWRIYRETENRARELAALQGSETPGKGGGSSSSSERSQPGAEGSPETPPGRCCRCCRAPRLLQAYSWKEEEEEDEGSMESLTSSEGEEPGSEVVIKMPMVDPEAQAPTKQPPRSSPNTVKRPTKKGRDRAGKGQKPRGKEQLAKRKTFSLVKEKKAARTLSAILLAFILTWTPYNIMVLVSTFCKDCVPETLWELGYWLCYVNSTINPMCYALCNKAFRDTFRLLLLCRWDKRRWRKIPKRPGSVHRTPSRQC

CCCCCCCCCCCC(=O)OCC
inactive: all assays above

CCCCNCCCC
not listed: [6] | [19]
inactive: all other assays above

Nc1nc(N)c2nc(CNc3ccc(C(=O)N[C@@H](CCC(=O)O)C(=O)O)cc3)cnc2n1
not listed: [6] | [9] | [10] | [11] | [12] | [13] | [14] | [16]
inactive: all other assays above

COc1nccnc1CC(C)C
not listed: [6] | [10] | [12] | [15] | [16] | [18] | [19]
inactive: all other assays above

c1ccc(C[n+]2cccc3ccccc32)cc1
not listed: [6] | [9] | [18]
inactive: all other assays above

O=C(/C=C/c1ccc(O)c(O)c1)O[C@@H]1C[C@@](OC(=O)/C=C/c2ccc(O)c(O)c2)(C(=O)O)C[C@@H](O)[C@@H]1O
not listed: [6] | [10]
inactive: all other assays above

O=C(O)CCCl
not listed: [6] | [12] | [16] | [17] | [19]
inactive: all other assays above

From PubChem BioAssay (Tox21)
